# Measured values taken from PubChem BioAssay (NCI).
# The panel holds about 79,000 compounds, 15% with a hit somewhere; the sample as a whole holds those more often. Unmarked numbers belong to inactive results. Active and inactive are the calls of the source. Rule as the data show it: active = growth inhibition above about 70%; inactive = the rest.
# Experiments:
# [1] = NCI Yeast Anticancer Drug Screen. Data for the rad52 strain (AID 147);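 also: 0% = growth of vehicle-treated control cultures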; settings: S. cerevisiae rad52 mutant growth inhibition, stronger effect = higher value
# Procedure, shortened: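 Here a repair-compromised yeast strain receives each compound; its growth is then quantified and normalised to vehicle-only controls.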
# [2] = NCI Yeast Anticancer Drug Screen. Data for the wt1 strain (AID 149);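 also: 0% = growth of vehicle-treated wt1 cultures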; settings: S. cerevisiae wt1 strain (SPY 50644) growth inhibition, stronger effect = higher value
# Procedure, shortened: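 Measured: growth of wt1 yeast under compound versus vehicle treatment, reported as inhibition.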
# [3] = NCI Yeast Anticancer Drug Screen. Data for the rad50EPP+ strain (AID 151);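 also: 0% = growth of vehicle-treated control cultures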; settings: S. cerevisiae rad50 mutant strain, stronger effect = higher value
# Procedure, shortened: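 Read-out is yeast growth inhibition relative to vehicle; cells used were the rad50EPP+ strain.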
# [4] = NCI Yeast Anticancer Drug Screen. Data for the mgt1 strain (AID 153); settings: S. cerevisiae mgt1 mutant growth inhibition, stronger effect = higher value
# Procedure, shortened: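 Measured: inhibition of mgt1 yeast growth by compound, normalized to vehicle-treated cultures.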
# [5] = NCI Yeast Anticancer Drug Screen. Data for the rad50 strain (AID 155);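 also: 0% = growth of vehicle-only cultures of the same strain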; settings: S. cerevisiae rad50 strain growth inhibition, stronger effect = higher value
# Procedure, shortened: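 Growth of the mutant yeast was measured after compound exposure and referenced to vehicle-treated cultures.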
# [6] = NCI Yeast Anticancer Drug Screen. Data for the mec2-1 strain (AID 157); settings: S. cerevisiae mec2-1 strain, stronger effect = higher value
# Procedure, shortened: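 Using mec2-1 yeast: add compound, measure growth, express inhibition versus vehicle-treated cultures.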
# [7] = NCI Yeast Anticancer Drug Screen. Data for the rad14 strain (AID 159);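 also: 0% = growth of vehicle-treated control cultures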; settings: S. cerevisiae rad14 strain growth inhibition, stronger effect = higher value
# Procedure, shortened: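 Here, inhibition of yeast growth was measured after compound exposure, using a strain with a genetic defect in DNA damage repair and vehicle-treated cultures as the reference.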
# [8] = NCI Yeast Anticancer Drug Screen. Data for the sgs1 mgt1 strain (AID 161);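 also: 0% = growth of cultures given vehicle only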; settings: S. cerevisiae sgs1 mgt1 strain, stronger effect = higher value
# Procedure, shortened: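 Growth of a repair-deficient yeast mutant was monitored after compound treatment and expressed as inhibition relative to vehicle-treated cultures.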
# [9] = NCI Yeast Anticancer Drug Screen. Data for the CLN2oe strain (AID 163);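 also: 0% = growth of vehicle-only control cultures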; settings: S. cerevisiae CLN2oe strain, stronger effect = higher value
# Procedure, shortened: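 Whole-cell yeast growth assay. A strain engineered for altered cell-cycle control received compound, and inhibition relative to vehicle-treated cultures was recorded.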
# [10] = NCI Yeast Anticancer Drug Screen. Data for the cln2 rad14 strain (AID 165);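 also: 0% = growth equal to vehicle treated cultures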; settings: S. cerevisiae cln2 rad14 strain, stronger effect = higher value
# Procedure, shortened: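 Yeast strain cln2 rad14, bearing defects in cell cycle control and DNA repair, serves as the test system; values reflect growth inhibition compared with vehicle.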
# [11] = NCI Yeast Anticancer Drug Screen. Data for the bub3 strain (AID 167); settings: S. cerevisiae bub3 mutant strain, stronger effect = higher value
# Procedure, shortened: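 Whole-cell yeast assay. The mutant strain was incubated with compounds, and growth inhibition was determined by comparison with vehicle-treated cells.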
# [12] = NCI Yeast Anticancer Drug Screen. Data for the wt2 strain (AID 169);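 also: 0% = growth of vehicle-treated yeast cultures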; settings: S. cerevisiae wt2 strain growth inhibition, stronger effect = higher value
# Procedure, shortened: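 Treated yeast vs. vehicle-treated yeast: growth inhibition determined.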
# [13] = NCI Yeast Anticancer Drug Screen. Data for the mlh1 strain (AID 171);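 also: 0% = growth of vehicle-treated control cultures of the same strain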; settings: S. cerevisiae mlh1 strain growth inhibition, stronger effect = higher value
# Procedure, shortened: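 A yeast strain with a defined genetic lesion serves as the test organism. Cultures receive compound or vehicle, and growth is measured.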
# [14] = NCI Yeast Anticancer Drug Screen. Data for the sgs1 strain (AID 173);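 also: 0% = growth of vehicle-only control cultures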; settings: S. cerevisiae sgs1 mutant, stronger effect = higher value
# Procedure, shortened: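 A genetically defined yeast mutant is incubated with the test compound, and its growth is compared to that of the same strain given vehicle.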
# [15] = NCI Yeast Anticancer Drug Screen. Data for the mlh1 rad18 strain (AID 175); settings: S. cerevisiae mlh1 rad18 strain growth inhibition, stronger effect = higher value
# Procedure, shortened: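 Steps: expose repair-defective yeast to compound; measure growth; express inhibition against vehicle-treated controls.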
# [16] = NCI Yeast Anticancer Drug Screen. Data for the rad18 strain (AID 177); settings: S. cerevisiae rad18 mutant growth inhibition, stronger effect = higher value
# Procedure, shortened: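 Measured value is growth inhibition of a yeast strain bearing a DNA repair alteration, referenced to vehicle-treated cells.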
# [17] = at 5.0 µM (retest, dose inferred, filed as 0.5)
# [18] = at 50.0 µM (retest, dose inferred, filed as 5.0)
structure (smiles),measurement,setting,value
CCC(C(=O)O)C1=C(c2ccccc2)CCc2ccccc21 (stereo not drawn),growth inhibition,[1]; at 1.2 µM,10%
same,growth inhibition,[1]; at 3.7 µM,29%
same,growth inhibition,[1]; at 11.0 µM,97% (active)
same,growth inhibition,[1]; at 33.0 µM,99% (active)
same,growth inhibition,[1]; at 100.0 µM,98% (active)
same,growth inhibition,[2]; at 1.2 µM,4%
same,growth inhibition,[2]; at 3.7 µM,20%
same,growth inhibition,[2]; at 11.0 µM,97% (active)
same,growth inhibition,[2]; at 33.0 µM,99% (active)
same,growth inhibition,[2]; at 100.0 µM,94% (active)
same,growth inhibition,[3]; at 1.2 µM,0%
same,growth inhibition,[3]; at 3.7 µM,2%
same,growth inhibition,[3]; at 11.0 µM,7%
same,growth inhibition,[3]; at 33.0 µM,26%
same,growth inhibition,[3]; at 100.0 µM,44%
same,growth inhibition,[4]; at 1.2 µM,7%
same,growth inhibition,[4]; at 3.7 µM,12%
same,growth inhibition,[4]; at 11.0 µM,90% (active)
same,growth inhibition,[4]; at 33.0 µM,99% (active)
same,growth inhibition,[4]; at 100.0 µM,80% (active)
same,growth inhibition,[5]; at 1.2 µM,10%
same,growth inhibition,[5]; at 3.7 µM,30%
same,growth inhibition,[5]; [17],23%
same,growth inhibition,[5]; at 11.0 µM,97% (active)
same,growth inhibition,[5]; at 33.0 µM,99% (active)
same,growth inhibition,[5]; [18],98% (active)
same,growth inhibition,[5]; at 50.0 µM,99.5% (active)
same,growth inhibition,[5]; at 100.0 µM,91% (active)
same,growth inhibition,[6]; at 1.2 µM,9%
same,growth inhibition,[6]; at 3.7 µM,28%
same,growth inhibition,[6]; [17],11%
same,growth inhibition,[6]; at 11.0 µM,95% (active)
same,growth inhibition,[6]; at 33.0 µM,99% (active)
same,growth inhibition,[6]; [18],99% (active)
same,growth inhibition,[6]; at 50.0 µM,99.5% (active)
same,growth inhibition,[6]; at 100.0 µM,98% (active)
same,growth inhibition,[7]; at 1.2 µM,12%
same,growth inhibition,[7]; at 3.7 µM,19%
same,growth inhibition,[7]; at 11.0 µM,96% (active)
same,growth inhibition,[7]; at 33.0 µM,99% (active)
same,growth inhibition,[7]; at 100.0 µM,90% (active)
same,growth inhibition,[8]; [17],6%
same,growth inhibition,[8]; [18],99% (active)
same,growth inhibition,[8]; at 50.0 µM,99.5% (active)
same,growth inhibition,[9]; at 1.2 µM,14%
same,growth inhibition,[9]; at 3.7 µM,23%
same,growth inhibition,[9]; at 11.0 µM,96% (active)
same,growth inhibition,[9]; at 33.0 µM,99% (active)
same,growth inhibition,[9]; at 100.0 µM,92% (active)
same,growth inhibition,[10]; [17],6%
same,growth inhibition,[10]; [18],98% (active)
same,growth inhibition,[10]; at 50.0 µM,98.8% (active)
same,growth inhibition,[11]; at 1.2 µM,6%
same,growth inhibition,[11]; at 3.7 µM,13%
same,growth inhibition,[11]; [17],-2%
same,growth inhibition,[11]; at 11.0 µM,93% (active)
same,growth inhibition,[11]; at 33.0 µM,99% (active)
same,growth inhibition,[11]; [18],97% (active)
same,growth inhibition,[11]; at 50.0 µM,99% (active)
same,growth inhibition,[11]; at 100.0 µM,94% (active)
same,growth inhibition,[12]; at 1.2 µM,6%
same,growth inhibition,[12]; at 3.7 µM,14%
same,growth inhibition,[12]; at 11.0 µM,96% (active)
same,growth inhibition,[12]; at 33.0 µM,98% (active)
same,growth inhibition,[12]; at 100.0 µM,99% (active)
same,growth inhibition,[13]; at 1.2 µM,9%
same,growth inhibition,[13]; at 3.7 µM,20%
same,growth inhibition,[13]; at 11.0 µM,96% (active)
same,growth inhibition,[13]; at 33.0 µM,99% (active)
same,growth inhibition,[13]; at 100.0 µM,93% (active)
same,growth inhibition,[14]; at 1.2 µM,7%
same,growth inhibition,[14]; at 3.7 µM,24%
same,growth inhibition,[14]; at 11.0 µM,97% (active)
same,growth inhibition,[14]; at 33.0 µM,99% (active)
same,growth inhibition,[14]; at 100.0 µM,99% (active)
same,growth inhibition,[15]; [17],52%
same,growth inhibition,[15]; [18],99% (active)
same,growth inhibition,[15]; at 50.0 µM,99.5% (active)
same,growth inhibition,[16]; at 1.2 µM,8%
same,growth inhibition,[16]; at 3.7 µM,27%
same,growth inhibition,[16]; at 11.0 µM,97% (active)
same,growth inhibition,[16]; at 33.0 µM,99% (active)
same,growth inhibition,[16]; at 100.0 µM,82% (active)
